Data: the supplement of paper PMC10849652
The full data set covers some 7,900 targets. This sample favours those with a hit. About 0.6% of all pairs of compound and target were hits.

How the values were obtained:
Assay in all cases: log2 fold change, soluble protein after heating vs DMSO (PISA); higher = thermal stabilisation; K562 cells, 10 uM, 30 min; active = over 0.2 and 3.5 SD of the protein, either way, in both replicates (recomputed)
[1] = compound: C1=CC=C(C=C1)[C@H](COC2=CC3=C(C=C2)NC(=O)N3)NC(=O)C4=CC=CN(C4=O)CC5=CC(=C(C=C5)F)F
How it was run: (§1)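 For each measurement, 10 μM compound was applied for 30 min to K562 cells at 2×10^6 cells/mL. Aliquots were heated for 3 min across 48°C-58°C, pooled, and extracted in PBS with 0.5% NP-40 at 4°C; the supernatant after 21,000xg for 90 min was soluble protein. This was quantified by TMTpro 16plex LC-MS/MS with channel sums equalised, and thermal stability was reported relative to control samples from duplicates, on a log2 fold-change scale.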

[2] = compound: CC1=C(SC2=C1C(=N[C@H](C3=NN=C(N32)C)CC(=O)N)C4=CC=C(C=C4)Cl)C
How it was run: as §1

[3] = compound: CC1=C2C(=CC=C1)N=C(N(C2=O)C3=CC=CC=C3C)CN4C=NC5=C(N=CN=C54)N
How it was run: as §1

[4] = compound: Cc1sc2c(c1C)C(c1ccc(Cl)cc1)=N[C@@H](CC(=O)OC(C)(C)C)c1nnc(C)n1-2
How it was run: as §1

[5] = compound: c1ccc([C@@H]2C[C@H]2NC2CCNCC2)cc1
How it was run: as §1

Measured: log2 fold change

PECAM1 (UniProt P16284)
inactive: [1] 0.063 | [2] 0.138 | [3] 0.014 | [4] -0.06 | [5] 0.047

POGLUT1 (UniProt Q8NBL1)
Chain of UniProt Q8NBL1 (Q8NBL1 whole entry, looked up): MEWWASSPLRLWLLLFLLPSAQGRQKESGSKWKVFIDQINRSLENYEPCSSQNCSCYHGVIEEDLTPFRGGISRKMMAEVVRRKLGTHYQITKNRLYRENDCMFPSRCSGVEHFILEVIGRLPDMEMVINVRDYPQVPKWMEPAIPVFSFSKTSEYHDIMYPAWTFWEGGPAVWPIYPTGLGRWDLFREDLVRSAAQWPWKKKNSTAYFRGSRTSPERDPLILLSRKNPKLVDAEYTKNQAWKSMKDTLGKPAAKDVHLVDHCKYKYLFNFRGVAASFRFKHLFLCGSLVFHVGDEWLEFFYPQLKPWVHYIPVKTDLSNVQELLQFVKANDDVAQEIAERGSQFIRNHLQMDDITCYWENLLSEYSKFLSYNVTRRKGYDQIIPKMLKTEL
inactive: [1] 0.039 | [2] -0.041 | [3] 0.082 | [4] 0.07 | [5] 0.015

PSMD9 (UniProt O00233)
Chain of UniProt O00233 (O00233 whole entry, looked up): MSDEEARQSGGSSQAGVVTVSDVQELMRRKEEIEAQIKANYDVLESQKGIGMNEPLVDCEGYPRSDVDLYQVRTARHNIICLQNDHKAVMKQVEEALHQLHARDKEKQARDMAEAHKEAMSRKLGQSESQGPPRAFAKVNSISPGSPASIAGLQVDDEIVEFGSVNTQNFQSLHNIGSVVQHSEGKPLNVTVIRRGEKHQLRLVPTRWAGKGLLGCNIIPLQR
inactive: [1] 0.014 | [2] 0.017 | [3] -0.004 | [4] 0.007 | [5] 0.016

POMP (UniProt Q9Y244)
inactive: [1] -0.101 | [2] -0.077 | [3] -0.069 | [4] -0.018 | [5] -0.009

PRMT7 (UniProt Q9NVM4)
inactive: [1] -0.051 | [2] 0.015 | [3] 0.056 | [4] 0.009 | [5] -0.027

PIP4K2C (UniProt Q8TBX8)
inactive: [1] -0.148 | [2] 0.034 | [3] 0.05 | [4] -0.029 | [5] -0.042

PCK2 (UniProt Q16822)
inactive: [1] 0.051 | [2] 0.038 | [3] 0.057 | [4] 0.008 | [5] -0.038

PTGFRN (UniProt Q9P2B2)
Chain of UniProt Q9P2B2 (Q9P2B2 whole entry, looked up): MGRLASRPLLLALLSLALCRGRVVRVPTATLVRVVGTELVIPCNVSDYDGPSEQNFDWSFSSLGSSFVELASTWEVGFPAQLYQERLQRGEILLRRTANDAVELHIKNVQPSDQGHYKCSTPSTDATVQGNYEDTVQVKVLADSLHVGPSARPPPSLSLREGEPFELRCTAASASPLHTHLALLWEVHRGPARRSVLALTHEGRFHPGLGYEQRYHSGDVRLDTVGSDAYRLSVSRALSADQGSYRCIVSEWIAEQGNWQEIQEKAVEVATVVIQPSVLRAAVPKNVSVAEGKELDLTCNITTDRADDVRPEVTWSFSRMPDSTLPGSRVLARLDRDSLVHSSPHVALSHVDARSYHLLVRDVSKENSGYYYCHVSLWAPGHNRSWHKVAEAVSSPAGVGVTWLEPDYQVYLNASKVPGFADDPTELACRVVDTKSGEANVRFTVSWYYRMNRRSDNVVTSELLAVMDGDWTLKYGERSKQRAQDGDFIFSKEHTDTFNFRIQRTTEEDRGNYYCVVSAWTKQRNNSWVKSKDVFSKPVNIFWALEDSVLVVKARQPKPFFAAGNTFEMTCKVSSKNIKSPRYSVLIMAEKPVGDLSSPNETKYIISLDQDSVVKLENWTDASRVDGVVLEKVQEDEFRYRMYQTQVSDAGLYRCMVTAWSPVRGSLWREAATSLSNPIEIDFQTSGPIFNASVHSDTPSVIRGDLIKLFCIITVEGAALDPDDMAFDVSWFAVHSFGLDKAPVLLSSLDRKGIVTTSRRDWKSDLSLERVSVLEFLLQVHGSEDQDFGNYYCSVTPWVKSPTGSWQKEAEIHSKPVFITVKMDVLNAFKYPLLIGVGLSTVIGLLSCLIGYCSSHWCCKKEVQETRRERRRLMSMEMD
inactive: [1] -0.014 | [2] 0.036 | [3] 0.043 | [4] 0.04 | [5] -0.006

PITRM1 isoform 2 (UniProt Q5JRX3)
inactive: [1] 0.064 | [2] -0.08 | [3] 0.048 | [4] -0.083 | [5] 0

PRUNE1 (UniProt Q86TP1)
Chain of UniProt Q86TP1 (Q86TP1 whole entry, looked up): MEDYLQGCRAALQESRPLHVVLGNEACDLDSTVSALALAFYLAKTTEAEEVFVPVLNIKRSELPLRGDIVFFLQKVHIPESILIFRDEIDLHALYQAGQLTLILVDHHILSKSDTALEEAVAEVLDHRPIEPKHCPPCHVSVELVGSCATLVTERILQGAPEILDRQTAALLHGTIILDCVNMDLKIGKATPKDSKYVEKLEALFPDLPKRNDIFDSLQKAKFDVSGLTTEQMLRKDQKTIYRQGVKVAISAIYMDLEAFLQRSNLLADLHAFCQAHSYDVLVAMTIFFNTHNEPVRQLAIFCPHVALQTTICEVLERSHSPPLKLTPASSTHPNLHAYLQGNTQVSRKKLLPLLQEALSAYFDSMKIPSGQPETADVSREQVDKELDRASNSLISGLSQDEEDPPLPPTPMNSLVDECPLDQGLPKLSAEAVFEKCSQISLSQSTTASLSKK
inactive: [1] -0.025 | [2] -0.002 | [3] 0.023 | [4] 0 | [5] -0.007

PHKA2 (UniProt P46019)
inactive: [1] -0.018 | [2] -0.003 | [3] 0.053 | [4] 0.023 | [5] 0.024

PTGES3 (UniProt Q15185)
inactive: [1] -0.009 | [2] 0.016 | [3] 0.067 | [4] -0.046 | [5] -0.063

PRCP (UniProt P42785)
inactive: [1] 0.023 | [2] -0.036 | [3] -0.061 | [4] 0.018 | [5] 0.062

POLR2K (UniProt P53803)
inactive: [1] 0.053 | [2] 0.06 | [3] 0.046 | [4] 0.032 | [5] -0.056

PRPF4B (UniProt Q13523)
inactive: [1] 0.118 | [2] -0.098 | [3] 0 | [4] 0.109 | [5] 0.168

PLIN2 (UniProt Q99541)
inactive: [1] -0.063 | [2] -0.006 | [3] 0.093 | [4] 0.004 | [5] 0.015

PYGL (UniProt P06737)
inactive: [1] 0.006 | [2] 0.047 | [3] 0.026 | [4] 0.006 | [5] -0.032

PLCB3 (UniProt Q01970)
inactive: [1] -0.019 | [2] -0.015 | [3] 0 | [4] -0.048 | [5] -0.062

PRKAB2 (UniProt O43741)
inactive: [1] -0.133 | [2] 0.084 | [3] -0.087 | [4] -0.117 | [5] -0.077

PKN1 isoform 2 (UniProt Q16512)
inactive: [1] -0.077 | [2] 0.079 | [3] 0.069 | [4] 0.015 | [5] 0

PARL (UniProt Q9H300)
inactive: [1] 0.017 | [2] -0.017 | [3] 0.045 | [4] 0.028 | [5] 0.031

PRKCE (UniProt Q02156)
inactive: [1] -0.065 | [2] 0.033 | [3] 0.071 | [4] 0.018 | [5] 0

POTEI (UniProt P0CG38)
inactive: [1] 0.025 | [2] 0.012 | [3] -0.059 | [4] -0.03 | [5] -0.002

PLA2G15 (UniProt Q8NCC3)
inactive: [1] 0.02 | [2] -0.01 | [3] -0.034 | [4] -0.001 | [5] 0

PRPSAP2 (UniProt O60256)
inactive: [1] 0.009 | [2] -0.026 | [3] -0.027 | [4] -0.012 | [5] 0

PMPCA (UniProt Q10713)
inactive: [1] -0.015 | [2] 0.121 | [3] 0.06 | [4] 0.018 | [5] -0.047

PRKAG1 isoform 3 (UniProt P54619)
inactive: [1] -0.008 | [2] 0.067 | [3] 0.019 | [4] -0.011 | [5] -0.017

PTPA (UniProt Q15257)
inactive: [1] -0.013 | [2] 0.021 | [3] 0.005 | [4] -0.041 | [5] -0.003

PARG (UniProt Q86W56)
inactive: [1] -0.043 | [2] -0.013 | [3] 0.018 | [4] -0.009 | [5] -0.075

PRPF38A (UniProt Q8NAV1)
inactive: [1] 0.014 | [2] -0.011 | [3] 0.024 | [4] 0.007 | [5] 0.015

PSMD11 (UniProt O00231)
inactive: [1] 0.043 | [2] -0.049 | [3] -0.053 | [4] -0.017 | [5] 0

PISD (UniProt Q9UG56)
inactive: [1] 0.002 | [2] -0.024 | [3] 0.079 | [4] -0.011 | [5] 0.043

PTK2B (UniProt Q14289)
inactive: [1] -0.105 | [2] -0.098 | [3] 0.194 | [4] 0 | [5] -0.013

PPM1G (UniProt O15355)
inactive: [1] -0.139 | [2] 0.025 | [3] 0.081 | [4] 0.002 | [5] -0.089

PSMD12 (UniProt O00232)
inactive: [1] 0.021 | [2] -0.063 | [3] -0.066 | [4] -0.045 | [5] -0.009

PDE2A (UniProt O00408)
Chain of UniProt O00408 (O00408 whole entry, looked up): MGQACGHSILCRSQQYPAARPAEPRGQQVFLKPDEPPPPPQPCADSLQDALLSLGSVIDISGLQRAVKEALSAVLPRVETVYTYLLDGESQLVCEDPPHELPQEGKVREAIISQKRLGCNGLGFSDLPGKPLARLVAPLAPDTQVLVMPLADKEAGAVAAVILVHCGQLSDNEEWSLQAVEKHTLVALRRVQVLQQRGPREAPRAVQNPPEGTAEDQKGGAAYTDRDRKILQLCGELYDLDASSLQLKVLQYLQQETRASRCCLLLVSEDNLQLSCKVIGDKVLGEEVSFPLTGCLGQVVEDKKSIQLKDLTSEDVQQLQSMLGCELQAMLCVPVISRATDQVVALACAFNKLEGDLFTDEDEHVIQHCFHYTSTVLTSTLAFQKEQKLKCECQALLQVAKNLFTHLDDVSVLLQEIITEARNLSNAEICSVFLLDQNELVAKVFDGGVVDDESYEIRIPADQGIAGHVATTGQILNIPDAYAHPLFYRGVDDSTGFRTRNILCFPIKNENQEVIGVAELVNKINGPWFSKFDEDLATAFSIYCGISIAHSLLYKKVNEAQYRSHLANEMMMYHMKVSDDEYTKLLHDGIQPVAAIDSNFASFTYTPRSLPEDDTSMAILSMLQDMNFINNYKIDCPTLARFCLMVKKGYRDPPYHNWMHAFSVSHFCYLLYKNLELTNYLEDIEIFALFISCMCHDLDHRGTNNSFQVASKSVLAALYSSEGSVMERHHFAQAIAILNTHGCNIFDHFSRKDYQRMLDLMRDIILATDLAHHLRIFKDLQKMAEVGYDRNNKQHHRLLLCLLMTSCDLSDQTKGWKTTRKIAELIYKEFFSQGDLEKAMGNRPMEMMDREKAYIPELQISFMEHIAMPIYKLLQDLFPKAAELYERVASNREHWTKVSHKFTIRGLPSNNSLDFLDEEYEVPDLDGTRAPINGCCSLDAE
inactive: [1] 0.079 | [2] 0.08 | [3] 0.16 | [4] -0.024 | [5] 0.065

PSMD5 (UniProt Q16401)
inactive: [1] 0 | [2] 0.028 | [3] 0.006 | [4] -0.006 | [5] -0.001

PNPLA2 (UniProt Q96AD5)
inactive: [1] 0.06 | [2] 0.014 | [3] 0.037 | [4] 0.068 | [5] -0.046

PSPC1 (UniProt Q8WXF1)
inactive: [1] -0.023 | [2] -0.029 | [3] 0.038 | [4] -0.032 | [5] 0.015

PRKAR1B (UniProt P31321)
inactive: [1] 0.21 | [2] -0.026 | [3] 0.059 | [4] 0.019 | [5] -0.061

PPP1R14A (UniProt Q96A00)
Chain of UniProt Q96A00 (Q96A00 whole entry, looked up): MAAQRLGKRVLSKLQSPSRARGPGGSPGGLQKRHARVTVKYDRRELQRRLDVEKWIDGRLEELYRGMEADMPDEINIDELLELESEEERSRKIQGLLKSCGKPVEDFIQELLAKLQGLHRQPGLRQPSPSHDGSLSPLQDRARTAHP
inactive: [1] 0.011 | [2] 0.009 | [3] -0.002 | [4] 0.061 | [5] -0.013

PCNT (UniProt O95613)
inactive: [1] 0.037 | [2] -0.067 | [3] 0.11 | [4] 0.064 | [5] 0.105

PDCD4 (UniProt Q53EL6)
inactive: [1] -0.055 | [2] 0.002 | [3] 0.053 | [4] -0.167 | [5] -0.003

PIR (UniProt O00625)
inactive: [1] 0.016 | [2] 0.064 | [3] 0.027 | [4] -0.029 | [5] 0.002

PHAX (UniProt Q9H814)
inactive: [1] 0.014 | [2] -0.019 | [3] -0.015 | [4] -0.024 | [5] 0.022

PPP2R5C isoform 4 (UniProt Q13362)
Chain of UniProt Q13362 (Q13362 whole entry, looked up): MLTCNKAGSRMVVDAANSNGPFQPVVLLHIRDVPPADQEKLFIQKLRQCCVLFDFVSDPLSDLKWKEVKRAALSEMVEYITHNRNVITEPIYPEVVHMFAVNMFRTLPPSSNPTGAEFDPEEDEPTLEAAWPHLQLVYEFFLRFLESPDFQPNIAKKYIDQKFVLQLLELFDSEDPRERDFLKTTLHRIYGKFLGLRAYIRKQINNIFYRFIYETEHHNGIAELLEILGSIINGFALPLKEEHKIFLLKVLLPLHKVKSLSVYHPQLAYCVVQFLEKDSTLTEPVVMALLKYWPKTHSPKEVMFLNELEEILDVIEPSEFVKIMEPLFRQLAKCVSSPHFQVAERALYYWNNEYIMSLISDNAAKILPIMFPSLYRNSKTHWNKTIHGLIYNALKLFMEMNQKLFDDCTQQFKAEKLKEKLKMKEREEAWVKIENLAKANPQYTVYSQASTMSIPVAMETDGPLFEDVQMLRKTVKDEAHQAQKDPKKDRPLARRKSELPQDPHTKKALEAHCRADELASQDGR
inactive: [1] -0.03 | [2] -0.003 | [3] 0.117 | [4] -0.019 | [5] 0.012

PSMC1 (UniProt P62191)
inactive: [1] 0.047 | [2] -0.09 | [3] -0.002 | [4] 0 | [5] 0

PTDSS1 (UniProt P48651)
inactive: [1] -0.027 | [2] -0.072 | [3] -0.115 | [4] 0.042 | [5] 0.017

PCLAF (UniProt Q15004)
Chain of UniProt Q15004 (Q15004 whole entry, looked up): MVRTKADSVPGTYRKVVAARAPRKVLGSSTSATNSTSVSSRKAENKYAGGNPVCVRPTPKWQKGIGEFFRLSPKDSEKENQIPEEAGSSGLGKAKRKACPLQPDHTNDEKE
inactive: [1] 0.055 | [2] -0.022 | [3] -0.045 | [4] 0.02 | [5] 0.07

PRKAR1A (UniProt P10644)
Chain of UniProt P10644 (P10644 whole entry, looked up): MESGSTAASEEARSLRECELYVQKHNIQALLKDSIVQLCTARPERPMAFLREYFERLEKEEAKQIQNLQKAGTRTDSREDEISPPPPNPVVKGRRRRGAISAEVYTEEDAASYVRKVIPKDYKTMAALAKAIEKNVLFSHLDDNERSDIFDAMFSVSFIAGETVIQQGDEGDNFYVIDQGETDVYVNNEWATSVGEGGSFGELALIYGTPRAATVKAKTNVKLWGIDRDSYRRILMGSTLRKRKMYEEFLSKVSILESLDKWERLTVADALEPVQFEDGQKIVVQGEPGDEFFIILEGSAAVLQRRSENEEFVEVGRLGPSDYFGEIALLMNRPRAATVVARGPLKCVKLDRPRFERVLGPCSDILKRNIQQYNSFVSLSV
inactive: [1] 0.213 | [2] -0.019 | [3] 0.119 | [4] 0.041 | [5] -0.008

PFDN1 (UniProt O60925)
Chain of UniProt O60925 (O60925 whole entry, looked up): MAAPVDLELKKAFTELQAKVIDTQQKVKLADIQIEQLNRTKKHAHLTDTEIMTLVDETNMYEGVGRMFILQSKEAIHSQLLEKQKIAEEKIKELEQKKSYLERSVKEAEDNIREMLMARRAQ
inactive: [1] -0.102 | [2] 0.155 | [3] 0.061 | [4] -0.171 | [5] -0.061

PSMD7 (UniProt P51665)
Chain of UniProt P51665 (P51665 whole entry, looked up): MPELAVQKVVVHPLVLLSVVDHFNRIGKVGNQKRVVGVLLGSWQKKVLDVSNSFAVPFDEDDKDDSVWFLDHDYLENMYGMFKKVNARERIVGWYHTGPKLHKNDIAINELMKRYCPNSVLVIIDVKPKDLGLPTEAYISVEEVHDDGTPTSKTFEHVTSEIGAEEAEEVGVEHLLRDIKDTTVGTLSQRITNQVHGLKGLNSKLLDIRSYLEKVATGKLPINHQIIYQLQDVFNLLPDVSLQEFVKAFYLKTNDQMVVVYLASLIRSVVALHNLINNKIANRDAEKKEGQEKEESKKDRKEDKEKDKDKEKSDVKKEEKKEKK
inactive: [1] 0.033 | [2] -0.102 | [3] -0.024 | [4] 0.034 | [5] 0

PCYT1B (UniProt Q9Y5K3)
Chain of UniProt Q9Y5K3 (Q9Y5K3 whole entry, looked up): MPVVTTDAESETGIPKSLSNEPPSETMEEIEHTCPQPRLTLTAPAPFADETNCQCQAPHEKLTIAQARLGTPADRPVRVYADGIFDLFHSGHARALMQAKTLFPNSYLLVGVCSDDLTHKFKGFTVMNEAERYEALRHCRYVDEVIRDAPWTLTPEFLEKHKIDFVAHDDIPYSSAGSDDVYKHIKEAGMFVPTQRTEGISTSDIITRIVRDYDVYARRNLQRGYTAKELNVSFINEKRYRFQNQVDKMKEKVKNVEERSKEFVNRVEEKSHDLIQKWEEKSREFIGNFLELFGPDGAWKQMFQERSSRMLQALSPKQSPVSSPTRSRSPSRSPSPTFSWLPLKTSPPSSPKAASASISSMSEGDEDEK
inactive: [1] -0.063 | [2] -0.003 | [3] 0.022 | [4] 0.042 | [5] 0.034
